Measurements taken from PubChem BioAssay (NCATS).
Several values for one entry are separate records, joined by “and”; a condition that tells them apart may be missing. Equal values may be shown once. Records with an inconclusive call do not appear. Activity calls are given as the source filed them. Unless noted, calls come from the whole dose curve; as a rule, active = well fitted curve in the direction sought with a large enough effect; inconclusive = small, poorly fitted or top-dose-only effect, or another doubt; inactive = no such curve, though single readings can be large; an effect the other way counts as inactive or inconclusive.

Tests used:
[1] = molecular target: Nuclear receptor subfamily 1 group I member 2 (Homo sapiens) (UniProt O75469); assay: Dual reporter qHTS for agonist of Pregnane X Receptor (hPXR) against the NCATS DSHEA and TCM libraries: Luminescence readout (AID 1920059); note: 0% is about no effect
Sequence of Nuclear receptor subfamily 1 group I member 2 (Homo sapiens) (O75469 whole entry, looked up): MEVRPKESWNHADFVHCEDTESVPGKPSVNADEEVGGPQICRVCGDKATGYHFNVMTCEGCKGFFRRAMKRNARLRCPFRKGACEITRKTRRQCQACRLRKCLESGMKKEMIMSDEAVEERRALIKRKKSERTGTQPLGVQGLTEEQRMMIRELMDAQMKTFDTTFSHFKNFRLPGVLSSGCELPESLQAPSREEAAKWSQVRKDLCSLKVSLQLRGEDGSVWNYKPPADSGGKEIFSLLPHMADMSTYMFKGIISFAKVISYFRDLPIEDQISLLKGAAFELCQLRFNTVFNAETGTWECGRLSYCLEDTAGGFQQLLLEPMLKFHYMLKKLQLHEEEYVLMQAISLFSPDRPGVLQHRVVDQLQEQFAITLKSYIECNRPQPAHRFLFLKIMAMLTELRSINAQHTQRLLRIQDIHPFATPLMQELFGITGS
In short: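 Luminescent PXR reporter read (ONE-Glo) after a CellTiter-Fluor viability read, following 24 h, 37C treatment of HepG2 cells stably carrying hPXR-Luc.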

[2] = Dual reporter qHTS for antagonist of Pregnane X Receptor (hPXR) against the NCATS DSHEA and TCM libraries: Fluorescence Readout (AID 1920061); note: 0% is about no effect
In short: (§1)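 In antagonist mode, 2 uM rifampicin was added to hPXR-Luc HepG2 cells alongside test substances, incubated 24 h at 37 C; luminescence gave reporter activity, and CellTiter-Fluor fluorescence (405/540 nm) gave viability.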

[3] = qHTS profiling for inhibitors of Plasmodium falciparum proliferation (AID 504749); note: potency is the fitted concentration of half-maximal effect;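 for activity, negative = inhibition: 0% = DMSO vehicle and full inhibition = artemisinin control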; for all read-outs here: nearly all actives have a fitted effect of over 60% in size; settings: P. falciparum in erythrocytes, SYBR Green DNA, 72 h; for activity, negative = inhibition: at 28.7 µM (top of the series)
In short: (§2)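 Infected RBCs, 0.3% parasitemia/2.5% Hct final; cpd 72 h, 37 C, 5% CO2; lysis buffer with saponin/triton/SYBR Green I, o/n RT dark; FI 485/535; norm. to artemisinin (0.29 uM) and DMSO.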

3D7 = assay: as above; settings: P. falciparum in erythrocytes, SYBR Green DNA, 72 h; series mostly up to 28.7 µM
In short: as §2

7G8 = assay: as above; settings: P. falciparum in erythrocytes, SYBR Green DNA, 72 h; series mostly up to 28.7 µM
In short: as §2

AA1029 = assay: as above; settings: P. falciparum in erythrocytes, SYBR Green DNA, 72 h; series mostly up to 28.7 µM
In short: as §2

AS120 = assay: as above; settings: P. falciparum in erythrocytes, SYBR Green DNA, 72 h; series mostly up to 28.7 µM
In short: as §2

ATS189 = assay: as above; settings: P. falciparum in erythrocytes, SYBR Green DNA, 72 h; series mostly up to 28.7 µM
In short: as §2

[4] = qHTS drug screen for cell cycle checkpoint inhibitors in PARPi-resistant BRCA-mutant ovarian cancer cell lines. (AID 1963452; calls by dose curve); settings: PEO1/OlaR viability, CellTiter-Glo luminescence, 96 h, stronger effect = lower value
In short: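 PEO1, PEO4 and PEO1/OlaR ovarian cancer cells, 600 per well, exposed 96 h at 37C to a dilution series. Viability read by CellTiter-Glo luminescence, normalized to DMSO and empty wells; activity summarized as Z-AUC.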

[5] = molecular target: Nuclear receptor subfamily 1 group I member 2 (Homo sapiens) (UniProt O75469); assay: Dual reporter qHTS for antagonist of Pregnane X Receptor (hPXR) against the NCATS DSHEA and TCM libraries: Luminescence Readout (AID 1920060);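 note: HepG2 cells carrying hPXR luciferase reporter stimulated with rifampicin at 2 µM; 0% is about no effect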
In short: as §1

[6] = measured here: PEO1 parental Z-AUC

O=C1O[C@H]([C@@H](O)CO)C(O)=C1O
outcome [1]: inactive
outcome [2]: inactive
activity, negative = inhibition ([3]; parasite line A): 10.5% (inactive)
activity, negative = inhibition ([3]; parasite line B): 5.51% (inactive)
Potency (3D7): inactive
Potency (7G8): inactive
Potency (AA1029): inactive
Potency (AS120): inactive
Potency (ATS189): inactive

CC(=O)Oc1ccc(C2(c3ccc(OC(C)=O)cc3)C(=O)Nc3ccccc32)cc1
activity, negative = inhibition ([3]; parasite line A): 5.01% (inactive) and 7.68% (inactive)
activity, negative = inhibition ([3]; parasite line B): 2.92% (inactive) and 4.08% (inactive)
Potency (3D7): inactive
Potency (7G8): inactive
Potency (AA1029): inactive
Potency (AS120): inactive
Potency (ATS189): inactive

CN(N=O)C(=O)N[C@@H]1[C@@H](O)[C@H](O)[C@@H](CO)O[C@@H]1O
Z-AUC [4]: 1.08 (inactive)
Z-AUC [4, 6]: 0.655
Z-AUC ([4]; measured here: PEO4 Z-AUC): 0.737

NC(=O)c1ncn([C@@H]2O[C@H](CO)[C@@H](O)[C@H]2O)c1N
Z-AUC [4]: -0.269 (inactive)
Z-AUC [4, 6]: -0.745
Z-AUC ([4]; measured here: PEO4 Z-AUC): -0.555

C=Cc1c(C)c2cc3[nH]c(cc4nc(cc5nc(cc1[nH]2)C(C)=C5CCC(=O)O)C(CCC(=O)O)=C4C)c(C)c3C=C
activity, negative = inhibition ([3]; parasite line A): -6.02% (inactive)
activity, negative = inhibition ([3]; parasite line B): 6.67% (inactive)
Potency (3D7): inactive
Potency (7G8): inactive
Potency (AA1029): inactive
Potency (AS120): inactive
Potency (ATS189): inactive

CC1=C(C/C=C(\C)CCC[C@H](C)CCC[C@H](C)CCCC(C)C)C(=O)c2ccccc2C1=O
outcome [5]: inactive
outcome [2]: inactive

CCCCN1CCCC[C@H]1C(=O)Nc1c(C)cccc1C
activity, negative = inhibition ([3]; parasite line A): 5.7% (inactive)
activity, negative = inhibition ([3]; parasite line B): 17.3% (inactive)
Potency (3D7): inactive
Potency (7G8): inactive
Potency (AA1029): inactive
Potency (AS120): inactive

CC(=O)NC(Cc1ccccc1)C(=O)O (stereo not given)
activity, negative = inhibition ([3]; parasite line A): 3.68% (inactive)
activity, negative = inhibition ([3]; parasite line B): 2.97% (inactive)
Potency (3D7): inactive
Potency (7G8): inactive
Potency (AA1029): inactive
Potency (AS120): inactive
Potency (ATS189): inactive

CC(C)c1c(C(=O)Nc2ccccc2)c(-c2ccccc2)c(-c2ccc(F)cc2)n1CC[C@@H](O)C[C@@H](O)CC(=O)O
Z-AUC [4]: -0.739 (inactive)
Z-AUC [4, 6]: -0.99
Z-AUC ([4]; measured here: PEO4 Z-AUC): -1.27

NC(=O)c1ncn([C@@H]2O[C@H](CO)[C@@H](O)[C@H]2O)n1
Z-AUC [4]: -0.199 (inactive)
Z-AUC [4, 6]: -0.186
Z-AUC ([4]; measured here: PEO4 Z-AUC): -0.149

CC1=C(/C=C/C(C)=C/C=C/C(C)=C/C(=O)O)C(C)(C)CCC1
Z-AUC [4]: -0.215 (inactive)
Z-AUC [4, 6]: 0.0467
Z-AUC ([4]; measured here: PEO4 Z-AUC): 0.421
activity, negative = inhibition ([3]; parasite line A): 11.8% (inactive)
activity, negative = inhibition ([3]; parasite line B): -26.7% (inactive)
Potency (3D7): inactive
Potency (7G8): inactive
Potency (AA1029): inactive
Potency (AS120): inactive
Potency (ATS189): inactive

Oc1cccc(O)c1
activity, negative = inhibition ([3]; parasite line A): 9.04% (inactive)
activity, negative = inhibition ([3]; parasite line B): 15.9% (inactive)
Potency (3D7): inactive
Potency (7G8): inactive
Potency (AA1029): inactive
Potency (AS120): inactive
Potency (ATS189): inactive

CCCCN(CCCC)CC(O)c1cc(Cl)cc2c1-c1ccc(Cl)cc1/C2=C/c1ccc(Cl)cc1 (stereo not given)
Z-AUC [4]: -0.171 (inactive)
Z-AUC [4, 6]: -0.362
Z-AUC ([4]; measured here: PEO4 Z-AUC): -0.228
Potency ([3]; parasite line A): 0.0251 µM (active)
Potency ([3]; parasite line B): 0.0071 µM (active)
Potency (3D7): 0.0158 µM (active)
Potency (7G8): 0.0028 µM (active)
Potency (AA1029): 0.0141 µM (active)
Potency (AS120): 0.01 µM (active)
Potency (ATS189): 0.0126 µM (active)

c1ccc(CN(CC2=NCCN2)c2ccccc2)cc1
activity, negative = inhibition ([3]; parasite line A): -1.61% (inactive)
activity, negative = inhibition ([3]; parasite line B): -1.95% (inactive)
Potency (3D7): inactive
Potency (7G8): 4.47 µM (active)

Nc1ncnc2c1ncn2[C@@H]1O[C@H](CO)[C@@H](O)[C@H]1O
Z-AUC [4]: 0.682 (inactive)
Z-AUC [4, 6]: 0.71
Z-AUC ([4]; measured here: PEO4 Z-AUC): 1.16
activity, negative = inhibition ([3]; parasite line A): 7.65% (inactive)
activity, negative = inhibition ([3]; parasite line B): 2.17% (inactive)
Potency (3D7): inactive
Potency (7G8): inactive
Potency (AA1029): inactive
Potency (AS120): inactive
Potency (ATS189): inactive

CCN(CC)CCNC(=O)c1c(C)[nH]c(/C=C2\C(=O)Nc3ccc(F)cc32)c1C
Z-AUC [4]: -0.535 (inactive)
Z-AUC [4, 6]: -0.162
Z-AUC ([4]; measured here: PEO4 Z-AUC): -0.0779
Potency ([3]; parasite line A): 6.31 µM (active)
Potency ([3]; parasite line B): 8.91 µM (active)
Potency (3D7): 8.91 µM (active)
Potency (7G8): 3.98 µM (active)
Potency (AA1029): 8.91 µM (active)
Potency (AS120): 7.08 µM (active)
Potency (ATS189): 8.91 µM (active)

CN1CCCCC1CCN1c2ccccc2Sc2ccc(S(C)=O)cc21 (stereo not given)
activity, negative = inhibition ([3]; parasite line A): -4.2% (inactive)
activity, negative = inhibition ([3]; parasite line B): 5.63% (inactive)
Potency (3D7): inactive
Potency (7G8): 10 µM (active)

Cn1c(=O)c2c(ncn2CC2OCCO2)n(C)c1=O
Z-AUC [4]: -0.883 (inactive)
Z-AUC [4, 6]: -0.316
Z-AUC ([4]; measured here: PEO4 Z-AUC): 0.00528
activity, negative = inhibition ([3]; parasite line A): -11.9% (inactive)
activity, negative = inhibition ([3]; parasite line B): -9.38% (inactive)
Potency (3D7): inactive
Potency (7G8): inactive
Potency (AA1029): inactive
Potency (AS120): inactive
Potency (ATS189): inactive
